Screening data deposited in PubChem by National Center for Advancing Translational Sciences (NCATS).
IL-1B inflam inh – qHTS for Inhibitors of Inflammasome Signaling: IL-1-beta AlphaLISA Primary Screen; AID 743279, 2014; activity change, % at 57.5 µM; hit rate 4.7% among 360,000; THP-1 LPS/ATP IL-1B secretion, AlphaLISA, 16 h; stronger effect = lower value; in the data active means activity change below about -50%; inconclusive means mostly about -30% to -49%
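THP-1 cells pretreated 1 hr with compounds (up to 57.5 uM final), then stimulated with LPS (250 ng/mL final) plus ATP (1.25 mM final); secreted IL-1B measured by AlphaLISA after 16 hr, decreased signal indicating inhibition.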
HT1080NT lethal – qHTS for induction of synthetic lethality in tumor cells producing 2HG: qHTS for the HT-1080-NT fibrosarcoma cell line; AID 686970, 2013; hit rate 1.6% among 360,000; Potency, µM (series often up to 46.1 µM), for the others: at the top dose activity, negative = less viability, hits mostly cytotoxic; HT-1080-NT fibrosarcoma viability, CellTiter-Glo ATP luminescence, 48 h;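 further: NT is the 2HG producing partner of a matched IDH1 knockdown line; potency means the concentration at half of the fitted maximal effect; 0% = DMSO-treated cells and -100% = media-only wells without cells; nearly all actives have a fitted effect of over 55% in size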
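750 cells/well, RPMI + 5% FBS; 2 h settle, compound pin-transfer, 48 h at 37 degrees C. CellTiter-Glo 10 min RT, luminescence. Normalized to DMSO and media-only wells.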
HT1080 IDH1KD tx – qHTS for induction of synthetic lethality in tumor cells producing 2HG: qHTS for the HT-1080-IDH1KD cell line; AID 686971, 2013; HT-1080 IDH1 knockdown viability, ATP luminescence, 48 h; hit rate 2% among 360,000; Potency, µM (titrated, usually from 46.1 µM), for the others: at the highest dose activity, negative = toxicity, actives largely listed as cytotoxic;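 further: potency means the concentration at half of the fitted maximal effect; 0% = DMSO wells and -100% = cell-free medium wells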
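CellTiter-Glo luminescence after 48 h compound exposure at 37 degrees C of IDH1-knockdown HT-1080 cells in 5% FBS RPMI. %Activity scaled between DMSO wells and cell-free media wells, with curves fitted and assigned curve classes.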
DT40 TDP1 no CPT – qHTS for Inhibitors of human tyrosyl-DNA phosphodiesterase 1 (TDP1): qHTS in cells in absence of CPT; Potency, µM (series often up to 46.2 µM), for inactives: at the highest dose activity change, negative = growth inhibition, usual class: inhibitors; DT40 Tdp1-/- hTDP1 cells, no CPT, ATP luminescence, 48 h; hit rate 15% among 420,000; AID 686978, 2013; further: potency means the concentration at half of the fitted maximal effect; nearly all actives have a fitted effect of over 55% in size
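Growth of hTDP1-complemented DT40 Tdp1-knockout cells is measured by ATP luminescence after at least 48 hr compound exposure at 37 °C, with DMSO substituting for the 20 nM CPT used in the parallel screen.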
ALOX12 inh – Primary qHTS assay for inhibitors of human arachidonate 12S-lipoxygenase (ALOX12): Round 2; AID 1671190, 2021; purified 12hLO, xylenol orange hydroperoxide absorbance; hit rate 1.1% among 580,000; Potency, µM (series often up to 108 µM), without a hit: at the highest dose activity change, negative = inhibition, usual class: inhibitors; further: potency means the concentration at half of the fitted maximal effect
Target sequence (P18054 whole entry, looked up): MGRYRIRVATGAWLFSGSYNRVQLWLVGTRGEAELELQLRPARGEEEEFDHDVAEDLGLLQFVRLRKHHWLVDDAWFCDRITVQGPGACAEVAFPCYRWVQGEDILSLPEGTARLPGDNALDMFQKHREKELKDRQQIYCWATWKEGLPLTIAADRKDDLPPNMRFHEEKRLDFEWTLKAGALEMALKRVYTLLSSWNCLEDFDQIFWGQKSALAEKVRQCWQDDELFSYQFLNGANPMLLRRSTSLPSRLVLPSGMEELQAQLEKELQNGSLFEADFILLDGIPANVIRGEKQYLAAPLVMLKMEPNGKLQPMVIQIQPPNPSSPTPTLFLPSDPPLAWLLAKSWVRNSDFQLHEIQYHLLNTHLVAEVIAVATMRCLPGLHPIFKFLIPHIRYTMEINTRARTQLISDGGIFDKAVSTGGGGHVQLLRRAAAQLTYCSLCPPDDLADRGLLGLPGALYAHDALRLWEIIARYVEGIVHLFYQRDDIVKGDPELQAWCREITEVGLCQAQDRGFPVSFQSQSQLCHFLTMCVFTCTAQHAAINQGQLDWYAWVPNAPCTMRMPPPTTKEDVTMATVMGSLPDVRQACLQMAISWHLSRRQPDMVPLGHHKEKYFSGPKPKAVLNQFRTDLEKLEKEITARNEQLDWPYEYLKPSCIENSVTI
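Purified human 12hLO at 150 nM in 25 mM Hepes, 0.01% Triton X-100, pH 7.0, preincubated 15 min at room temperature with compound. Reaction started with 40 uM arachidonic acid, 30 min at room temperature. Hydroperoxide measured by Fe-xylenol orange, 573/405 nm absorbance ratio.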
TDP1 cell CPT – qHTS for Inhibitors of human tyrosyl-DNA phosphodiesterase 1 (TDP1): qHTS in cells in presence of CPT | chicken DT40 Tdp1-/-;hTDP1 cells + 20 nM CPT, ATP luminescence, 48 h | Potency, µM (titrated, usually from 46.2 µM), for the others: at the highest dose activity change, negative = growth inhibition, usual class: inhibitors | hit rate 12% among 420,000; further: potency means the concentration at half of the fitted maximal effect; nearly all actives have a fitted effect of over 55% in size
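Chicken DT40 Tdp1-/- cells stably complemented with human TDP1 were seeded at 400 cells/well in medium containing 20 nM camptothecin, exposed to pin-transferred compounds, and grown at 37 °C for at least 48 hr. Viability was read as ATP luminescence.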
Starred values were filed as active, the others as inactive; ? = inconclusive; · = no result shown; ! = a repeat was not active; [ ] = remark or other dose. This excerpt belongs to a sample that is enriched for hits. Unless noted, the call rests on the fitted dose curve; in most records, active means well fitted curve in the direction sought with a large enough effect; inconclusive means small, poorly fitted or top-dose-only effect, or another doubt; inactive means no such curve, though single readings can be large; an effect the other way counts as inactive or inconclusive. Unless noted, on the % scale 0 is the no-effect control and ±100 the full control effect.

SMILES	IL-1B inflam inh	HT1080NT lethal	HT1080 IDH1KD tx	DT40 TDP1 no CPT	ALOX12 inh	TDP1 cell CPT
CC(C)(O)CCc1cccc(C(=O)N(Cc2ccc3c(c2)OCO3)C2CC2)c1	·	·	·	·	1%	·
NC(=O)Cc1csc(NC(=O)CCc2ncc(-c3ccc(Cl)cc3)o2)n1	·	·	·	·	-9%	·
CCOC(=O)c1sc(NC(=O)C(CC)OC(=O)c2ccco2)nc1C (stereo not drawn)	-84*	-4%	2%	-17%	-23%	-11%
CC(C)(C)n1cnc2cc(NCc3cccs3)ccc21	-59*	2%	3%	-17%	24%	?
CCOc1ccc(C(=O)N/N=C(\c2ccccc2)c2ccccn2)cc1	-100*	?	2.3µM*	2.9µM*	-5%	2.1µM*
Cc1cc(/C=C2\Sc3ccccc3N2C)cc(C)[n+]1CC1CCCO1 (stereo not drawn)	-101*	9.2µM*	?	0.026µM*	-23%	0.0082µM*
CCN(c1ccc(OC)cc1)S(=O)(=O)c1nnc(NC(=O)c2ccccc2Cl)s1	-17	-4%	-25%	16µM*!	-23%	?
CCC(=O)Nc1cc(C)c(O)c(-c2nc3ncccc3o2)c1	·	·	·	?	?	-29%
CC(O)(c1ccccc1)c1nc(-c2cccc(C(=O)O)c2)cs1 (stereo not drawn)	29	20%	?	-11%	-5%	-21%
CCn1cc(CN2CCCC23CCN(c2cc(C)nc4ccccc24)CC3)cn1	·	·	·	·	1%	·
Cc1ccc(Cl)cc1N1CCN(C(=O)CCNS(=O)(=O)c2ccc3[nH]c(=O)ccc3c2)CC1	·	·	·	·	17%	·
CCCCCCCCCCOC(=O)C[N+](C)(C)C/C=C(/C)Cl	?	-8%	-10%	3.7µM*	-14%	8.2µM*
O=C(CCN1C(=O)c2ccccc2C1=O)Nc1cccc(O)c1	-5	19%	18%	-11%	0%	11%
COc1ccc(S(=O)(=O)N2CCC3(CC2)OCCN3S(=O)(=O)c2ccccc2)cc1OC	5	-12%	-16%	-23%	?	?
O=C(O)c1ccccc1C(=O)N1CCN(c2ncccn2)CC1	32	12%	12%	-13%	0%	-12%
COc1ccc(Br)cc1Cn1nnc(C(=O)Nc2cc(C)ccc2OC)c1N	·	·	·	·	-35%	·
Cc1cc(=O)[nH]c(N/N=C/c2c(C)nn(-c3ccccc3)c2Cl)n1	-14	-1%	-5%	23µM*	-3%	23µM*
O=C1OC[C@H]2CCCN2C(=O)[C@@H](CC(=O)N(CCO)Cc2ccccc2)C/C=C\CC[C@@H]1Cc1ccc(F)cc1	-9	1%	2%	21µM*	-29%	18µM*
CC(=O)c1ccc(N2CCN(c3ncc(C(F)(F)F)cc3Cl)CC2)cc1	?	-5%	0%	29µM*	405%	?
CC(C)N(C(=O)CSc1cn(CC(=O)N2CCCCCC2)c2ccccc12)C(C)C	·	·	·	18µM*	-22%	?
O=C(CCc1ncc(-c2ccc(Cl)cc2Cl)o1)N1CCN(S(=O)(=O)c2ccccc2)CC1	·	·	·	·	14%	·
COc1cccc(CNC(C)C)c1OCc1ccccc1	·	·	·	·	-8%	·
COc1cccc(N=Cc2ccc(N(C)C)cc2)c1	·	·	·	·	-28%	·
COc1ccc(Cl)cc1C(=O)Nn1c(-c2cccs2)nc2ccccc2c1=O	?	-7%	-19%	?	-1%	10µM*
Cc1cc(C)cc(C(=O)N2CCC(Oc3ccc(C(=O)N(C)C)cn3)CC2)c1	·	·	·	·	27%	·
SMILES	IL-1B inflam inh	HT1080NT lethal	HT1080 IDH1KD tx	DT40 TDP1 no CPT	ALOX12 inh	TDP1 cell CPT
COC(=O)c1ccc(C(=O)N(C)Cc2ccsc2)s1	·	·	·	·	12%	·
Fc1ccc(C(CCCn2nnc(-c3cccnc3)n2)c2ccc(F)cc2)cc1	?	-16%	?	21µM*	?	16µM*
COc1ccc(-n2nc([N+](=O)[O-])c(=NCCc3ccc(OC)c(OC)c3)n2O)cc1	?	-12%	-16%	21µM*	-6%	15µM*
c1ccc2c(c1)[nH]c1c(N3CCOCC3)ncnc12	-17	-21%	-23%	13µM*	4%	16µM*
Cc1cccc(-n2ccnc2SCC(=O)N2CCCc3ccccc32)c1C	-21	-11%	-18%	21µM*	-16%	18µM*
O=C(CCCSCCCC(=O)NN=Cc1ccccc1)NN=Cc1ccccc1	-3	-8%	-2%	23µM*	-3%	?
CC1CCN(C(=O)[C@@H](C)C2CC[C@@]3(C)CC[C@H](NC(=O)c4cnccn4)[C@@H](C)[C@@H]3[C@H]2O)CC1 (stereo partly drawn)	·	·	·	·	27%	·
Cc1c(O)ccc(/C(Cc2ccc3ccccc3n2)=N\N)c1O	0	-16%	?	10µM*	15%	7.3µM*
Cc1nn(C)c2nc(-c3ccccn3)nc(NCC(c3ccco3)N(C)C)c12 (stereo not drawn)	·	·	·	·	48%	·
C=CCNC(=O)N1CCC(O)(c2csc(CN3CCc4ccccc4C3)n2)CC1	·	·	·	·	14%[176 µM]	·
COc1ccc(C2CC(c3ccc4ccccc4c3OC(C)=O)=NN2C(=O)/C=C/c2ccccc2)cc1 (stereo not drawn)	-1	-4%	-8%	?	?	?
COCCOC1CCOC2(CCN(C(=O)c3ccco3)CC2)C1 (stereo not drawn)	·	·	·	·	23%	·
Cc1cccc(CNc2nc(-c3ccoc3)nc3ccccc23)c1	·	·	·	21µM*	?	?
COc1ccc(CNc2ccc3c(c2)ncn3-c2ccccc2OC)cc1	-91*	-9%	-18%	?	8%	?
CC(C)(C)CCNC(=O)c1cc(C2CC2)nc2ccccc12	·	·	·	·	-10%	·
COc1cccc(C(=O)Cn2c(N3CCCCC3)nc3c2c(=O)n(C)c(=O)n3C)c1	-8	-1%	8%	18µM*	-11%	?
